A selection: hits, their analogues and other compounds. The true share with any hit is near 3.1%.
LMP1 NFkB inh: Epstein-Barr LMP1 NF-kappaB reporter inhibition. LMP1-induced NF-kappaB luciferase reporter cells, luminescence. inhibition, % at 12.5 µM. hit rate 0.69% among 350,000; in the data active = inhibition above about 41%;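 note: 0% = neutral control wells and 100% = reference inhibitor control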
TWEAK Fn14 block: inhibitors of TWEAK-Fn14 interaction signaling. inhibition, % at 10 µM. TWEAK-stimulated Fn14 reporter cells, luciferase luminescence, 8 h. AID 1159606. hit rate 2% among 360,000; in the data active = inhibition above about 50%
LGR2 inh: Drosophila LGR2 receptor signaling inhibition; HEK293 LGR2, CRE-luciferase, bursicon-stimulated, 4 h; inhibition, % at 9.99 µM; hit rate 0.35% among 380,000; AID 720647;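 active = drop in luminescence signal, shown as inhibition above about 50% in the replicate tests, limit read from the data, passing the limit was not always enough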;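 note: agonist challenge used bursicon conditioned medium at about half maximal strength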
TROY signal inh: inhibitors of TROY-dependent NF-kB signaling | Q293 LMP1-TROYcd NF-kB luciferase reporter, 4 h | inhibition, % at 10 µM | hit rate 0.98% among 360,000 | AID 1347056;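 active = compounds whose plate-normalised and pattern-corrected inhibition of the luciferase reporter signal at the single screening dose is 50% or more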
PAX8 reporter: PAX8 transcriptional activity inhibition; RMG-I TPO-luciferase reporter, SteadyGlo, 24 h; inhibition, % at 12.6 µM; hit rate 1.2% among 360,000; AID 652154;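 active = mean replicate inhibition at least 60% with every replicate also reaching 60%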;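 note: luciferase light reporting Pax8 driven TPO promoter activity; plate controls were median of neutral control wells for no effect and mitoxantrone controls for full effect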
EWS-Fli inh: blocks EWS/Fli oncoprotein-driven transcription. A673 NR0B1-luciferase reporter, viability-normalised. inhibition, % at 12.6 µM. hit rate 0.67% among 350,000. AID 651661;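 active = mean inhibition of at least 50% after viability correction, with every replicate also passing that limit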;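 note: firefly luciferase signal divided by Alamar Blue viability fluorescence both relative to DMSO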
* marks the source's active call; other numbers are inactive results; ? = inconclusive; . = no result shown; ! = repeats disagree.

SMILES	LMP1 NFkB inh	TWEAK Fn14 block	LGR2 inh	TROY signal inh	PAX8 reporter	EWS-Fli inh
O=C(C[C@H]1CC[C@H]2[C@@H](COC[C@@H](O)CN2C(=O)c2cccnc2)O1)NC1Cc2ccccc2C1	.	.	-19	.	-14	7
COc1cc(C(=O)Nc2ccc3c(c2)nc(C)n3C)cc(OC)c1OC	-20	-1	-26	-1	-1	17
Cc1nnc(N2CCCC(C(=O)NCc3cccc(F)c3)C2)c2nn(-c3ccccc3)c(C)c12 (stereo not drawn)	7	7	16	15	65*	.
COc1ccc(/C=N/Nc2nc3ccccc3[nH]2)c(OC)c1OC	27	78*	28	73*	-106	-43
CCN1/C(=C/c2ccc3cc(C)cc(C)c3[n+]2CC)Sc2cc(C)ccc21	29	34	82*	31	101*	76*
CC(C)Oc1ccccc1C1CC(=O)Nc2cc3c(cc21)OCO3 (stereo not drawn)	6	18	.	33	68*	.
COc1ccc(-c2ccc3c(c2)[C@@H]2[C@@H](CCN2C(=O)NC2CCCCC2)[C@H](CO)N3C)cc1	.	.	0	.	82*	-6
CCCN(C)C[C@@H]1OCCCC[C@@H](C)Oc2ccc(NC(=O)Nc3ccc(F)cc3)cc2C(=O)N([C@H](C)CO)C[C@H]1C	.	.	1	.	?	-5
O=C(Cn1ncc2c1-c1ccccc1OC2)N1CCc2ccccc21	3	-3	23	1	21	-4
Cc1ccc2c(c1)COc1c3ccc(C(=O)O)cc3nn1-2	-5	81*	?	-56	65*	5
C[C@@H]1CCCCO[C@@H](CN(C)Cc2ccc(C(F)(F)F)cc2)[C@@H](C)CN([C@@H](C)CO)C(=O)c2cc(NS(=O)(=O)c3ccccc3)ccc2O1	.	.	13	.	94*	-15
CC(C)C#Cc1ccc2c(c1)O[C@H](CN(C)S(C)(=O)=O)[C@H](C)CN([C@@H](C)CO)S2(=O)=O	.	.	5	.	.	3
O=C(CN1C(=O)/C(=C2\SC(=S)N(C3CCS(=O)(=O)C3)C2=O)c2ccccc21)Nc1ccc(F)cc1 (stereo not drawn)	2	78*	.	-9	12	7
C[C@@H]1CCCCO[C@@H](CN(C)S(=O)(=O)c2ccc(Cl)cc2)[C@@H](C)CN([C@H](C)CO)C(=O)c2cc(NC(=O)Cc3ccccc3)ccc2O1	.	.	18	.	-2	10
CCOc1cc(/C=N/O)ccc1OCc1ccc([N+](=O)[O-])cc1	-9	-12	-4	-23	-35	1
CC(C)c1ccc(NC(=S)Nc2ccc3cn[nH]c3c2)cc1	-16	-2	-3	53*	-44	-53
CC(=O)N/C(=C\c1ccccc1)C(=O)OCC(=O)NC1CCCC1	2	12	33	17	150*	4
O=S(=O)(NC[C@H]1CC[C@@H]2NC[C@@H]2O1)c1ccccc1F	.	.	.	.	.	-14
Cc1ccc(C(=O)NCC(=O)Nc2ccc3c(c2)OCCO3)cc1	-5	-6	5	-26	-22	-23
COc1ccc2[nH]c3c(N4CCC(O)(c5cccc(C(F)(F)F)c5)CC4)ncnc3c2c1	30	75*	.	64*	33	.
C=COCCCNc1ncnc2sc(-c3ccccc3)cc12	16	87*	3	-2	19	20
CC(=O)Nc1ccc(S(=O)(=O)NCC(=O)NCCCc2ccccc2)cc1	0	51*	10	-8	6	.
CCN(CC)S(=O)(=O)c1ccc2c(c1)nc(SCC(=O)NC1CC1)n2-c1ccccc1OC	0	61*	.	.	.	.
CO[C@@H]1CN(C)C(=O)c2ccc(NC(=O)Nc3c(C)noc3C)cc2OC[C@@H](C)N(C)C[C@H]1C	.	.	9	.	.	-9
Cc1ccc(S(=O)(=O)Nc2c(C)cc([N+](=O)[O-])cc2C)cc1	-1	-14	4	-2	25	-2
SMILES	LMP1 NFkB inh	TWEAK Fn14 block	LGR2 inh	TROY signal inh	PAX8 reporter	EWS-Fli inh
O=C(/C=C/c1c(Cl)nc2ccccn12)Nc1ccc(F)cc1	-7	-36	.	-30	111*	-7
CCc1ccc(OCC(=O)NC(NC(=S)Nc2ccccc2)C(Cl)(Cl)Cl)cc1 (stereo not drawn)	6	74*	39	53*	21	.
Cc1c2cnn(CC(=O)N3CCOCC3)c(=O)c2c(C)n1Cc1ccc(F)cc1	.	7	6	6	-1	-2
Cc1ccnc2ccc(SC(F)(F)F)cc12	1	15	-10	5	87*	8
C=C1[C@@H](O)[C@H](Cc2ccccc2)N(Cc2ccccc2Br)S1(=O)=O	-12	67*	47	24	39	9
CCn1c2ccccc2c2cc(C3C(C#N)=C(N)Oc4n[nH]c(COC)c43)ccc21 (stereo not drawn)	92*	4	.	-6	.	.
Cn1c(=S)oc2ccccc21	-2	8	2	-8	3	7
COc1ccc(NC(=O)Nc2ccc3c(c2)C(=O)N([C@@H](C)CO)C[C@@H](C)[C@@H](CN(C)C(=O)Nc2ccc(OC)cc2)OCCCC[C@H](C)O3)cc1	.	.	-4	.	-18	-3
O=C(/C=C/c1ccccc1Cl)c1ccc(O)cc1	3	44	-32	4	-58	-39
O=C(Nc1ccc(F)cc1)N1CC(=O)N2[C@@H](CO)[C@@H](c3ccc(-c4ccccc4)cc3)[C@@H]2C1	.	.	13	.	2	2
COCCCn1c(SCC(=O)NC2CCCCC2)nc2ccccc2c1=O	-6	-5	6	-28	-11	-8
O=C1/C(=C/c2cccnc2)SC(=S)N1c1ccc(F)cc1	-5	24	16	-13	38	-9
Cc1ccc(NC(=O)c2ccc([N+](=O)[O-])o2)c(C)c1	-21	23	-21	11	54	11
Cc1nc2ccccc2nc1SCC(=O)c1ccccc1	-1	60*	-15	43	-6	.
COc1ccc2c3c([nH]c2c1)[C@H](CO)N(S(C)(=O)=O)CC31CN(C(=O)c2cccnc2)C1	.	.	11	.	-15	9
C[C@@H]1CN([C@@H](C)CO)C(=O)c2cc(NC(=O)CCN3CCOCC3)ccc2O[C@H]1CN(C)CC1CCCCC1	.	.	-6	.	-4	-7
CCS(=O)(=O)c1ccc(C=NNc2nc3ccccc3o2)cc1	-34	-1	-63	-55	-252	-66
COc1ccc(CCn2c(=S)[nH]c3cc(C(=O)NCc4ccco4)ccc3c2=O)cc1OC	24	52*	.	16	.	.
C[C@H]1CN([C@@H](C)CO)C(=O)c2cc(C#Cc3ccccn3)cnc2O[C@@H]1CN(C)CC1CCCC1	.	.	.	.	-26	-8
C[C@@H]1CCCCO[C@H](CN(C)C(=O)C2CCCCC2)[C@@H](C)CN([C@@H](C)CO)C(=O)c2cc(NC(=O)Cc3ccccc3)ccc2O1	.	.	3	.	0	7
Cc1nc(N2CCOCC2)nc(N2CCCCC2C)c1[N+](=O)[O-] (stereo not drawn)	7	-6	1	7	-1	10
COc1ccc(CN(C)C[C@@H]2Oc3ccc(NC(=O)Nc4c(C)noc4C)cc3C(=O)N([C@H](C)CO)C[C@H]2C)cc1	.	.	-3	.	-23	7

Source: PubChem BioAssay
